According to PubChem BioAssay (NCATS):
Results filed as inconclusive are left out. Activity calls are given as the source filed them. Calls come from the whole dose curve; as a rule, active = well fitted curve in the direction sought with a large enough effect; inconclusive = small, poorly fitted or top-dose-only effect, or another doubt; inactive = no such curve, though single readings can be large; an effect the other way counts as inactive or inconclusive. Where a SMILES comes first, the peptide text is derived from it.

Columns and labels:
[1] = qHTS of pediatric cancer cell lines to identify multiple opportunities for drug repurposing: Primary screen for DAOY cells (AID 1347090); note: series mostly up to about 46 µM; nearly all actives have a fitted effect of over 55% in size
Method in brief: (§1)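 Eight- or eleven-point concentration series, 48 h treatment at 37 degrees C in growth media; readout CellTiter-Glo luminescence. Potency and efficacy were taken from the concentration-response curves.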

[2] = qHTS of pediatric cancer cell lines to identify multiple opportunities for drug repurposing: Primary screen for SJ-GBM2 cells (AID 1347091)
Method in brief: as §1

[3] = qHTS of pediatric cancer cell lines to identify multiple opportunities for drug repurposing: Primary screen for A673 cells (AID 1347092); note: nearly all actives have a fitted effect of over 45% in size
Method in brief: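 Cells are plated, rested 5 h, dosed by pintool, incubated 48 h, then lysed with CellTiter-Glo and read by luminescence. DMSO is the neutral control; bortezomib at 2.3 uM final is the positive control.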

[4] = qHTS of pediatric cancer cell lines to identify multiple opportunities for drug repurposing: Primary screen for SK-N-MC cells (AID 1347093); note: series mostly up to about 46 µM
Method in brief: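 Metabolically active cells were quantified by ATP-dependent luminescence (CellTiter-Glo, 15 min at room temperature) following 48 h treatment. Cells had been plated at 500-1,000 per well and settled for 5 h beforehand.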

[5] = qHTS of pediatric cancer cell lines to identify multiple opportunities for drug repurposing: Primary screen for BT-37 cells (AID 1347094); note: series mostly up to about 57 µM
Method in brief: (§2)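 Luminescence from CellTiter-Glo served as readout of metabolically active cells after 48 h compound exposure. Titrations: MIPE 11-point, from 0.78 nM; NPC 8-point, from 0.59 nM (final). Concentration-response curves came straight from the primary screen.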

[6] = qHTS of pediatric cancer cell lines to identify multiple opportunities for drug repurposing: Primary screen for NB-EBc1 cells (AID 1347095)
Method in brief: as §2

[7] = qHTS of pediatric cancer cell lines to identify multiple opportunities for drug repurposing: Primary screen for U-2 OS cells (AID 1347096); note: nearly all actives have a fitted effect of over 50% in size
Method in brief: (§3)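 Cells (500-1,000/well) in growth media were settled 5 h at 37 degrees C, then given compounds for 48 h. Viability was read as CellTiter-Glo luminescence. Primary runs used MIPE at 11 points (0.78 nM-46 µM) and NPC at 8 points (0.59 nM-46 µM); follow-ups used 11 points.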

[8] = qHTS of pediatric cancer cell lines to identify multiple opportunities for drug repurposing: Primary screen for Saos-2 cells (AID 1347097); note: nearly all actives have a fitted effect of over 40% in size
Method in brief: as §2

[9] = qHTS of pediatric cancer cell lines to identify multiple opportunities for drug repurposing: Primary screen for SK-N-SH cells (AID 1347098);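 note: DMSO served as neutral control and bortezomib at 2.3 µM as positive control; nearly all actives have a fitted effect of over 65% in size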
Method in brief: (§4)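 Cells (500-1,000/well) rested 5 h, then received compounds for 48 h; metabolically active cells were measured by CellTiter-Glo luminescence. Final concentrations spanned up to 46 µM (MIPE, 11-point) or 0.59 nM-46 µM (NPC, 8-point) in primary screens, 11-point in follow-ups.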

[10] = qHTS of pediatric cancer cell lines to identify multiple opportunities for drug repurposing: Primary screen for NB1643 cells (AID 1347099); note: nearly all actives have a fitted effect of over 50% in size
Method in brief: as §2

[11] = qHTS of pediatric cancer cell lines to identify multiple opportunities for drug repurposing: Primary screen for LAN-5 cells (AID 1347100)
Method in brief: as §3

[12] = qHTS of pediatric cancer cell lines to identify multiple opportunities for drug repurposing: Primary screen for BT-12 cells (AID 1347101); note: nearly all actives have a fitted effect of over 25% in size
Method in brief: as §4

[13] = qHTS of pediatric cancer cell lines to identify multiple opportunities for drug repurposing: Primary screen for Rh18 cells (AID 1347102); note: nearly all actives have a fitted effect of over 65% in size
Method in brief: as §3

[14] = qHTS of pediatric cancer cell lines to identify multiple opportunities for drug repurposing: Primary screen for OHS-50 cells (AID 1347103); note: nearly all actives have a fitted effect of over 40% in size
Method in brief: as §4

[15] = qHTS of pediatric cancer cell lines to identify multiple opportunities for drug repurposing: Primary screen for RD cells (AID 1347104); note: nearly all actives have a fitted effect of over 55% in size
Method in brief: as §2

[16] = qHTS of pediatric cancer cell lines to identify multiple opportunities for drug repurposing: Primary screen for MG 63 (6-TG R) cells (AID 1347105); note: nearly all actives have a fitted effect of over 50% in size
Method in brief: as §2

[17] = qHTS of pediatric cancer cell lines to identify multiple opportunities for drug repurposing: Primary screen for control Hh wild type fibroblast cells (AID 1347106);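 note: series mostly up to about 46 µM; a drop in luminescence marks cytotoxicity and a rise apparent proliferation; nearly all actives have a fitted effect of over 55% in size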
Method in brief: as §3

[18] = qHTS of pediatric cancer cell lines to identify multiple opportunities for drug repurposing: Primary screen for Rh30 cells (AID 1347107); note: series mostly up to about 46 µM; nearly all actives have a fitted effect of over 75% in size
Method in brief: as §3

[19] = qHTS of pediatric cancer cell lines to identify multiple opportunities for drug repurposing: Primary screen for Rh41 cells (AID 1347108);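 note: series mostly up to about 46 µM; luminescence drop marks cytotoxic hits; nearly all actives have a fitted effect of over 70% in size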
Method in brief: as §2

Measured: Potency

CO[C@]1(NC(=O)CSC(F)F)C(=O)N2C(C(=O)O)=C(CSc3nnnn3CCO)CO[C@H]21
inactive: all assays above

O=C(O)[C@@H](O)[C@H](O)[C@H](O)[C@@H](O)C(=O)O
inactive: all assays above

CN(C)CCN1CCN(c2cccc(Cl)c2)C1=O
inactive: all assays above

CN1Cc2cc(C(=O)N3CCC(C4CCNCC4)CC3)ccc2N[C@@H](CC(=O)O)C1=O
inactive: all assays above

COc1ccc2c(c1)CCCC2=O
not listed: [19]
inactive: all other assays above

COc1cc(C=O)ccc1O
not listed: [19]
inactive: all other assays above

OCc1cccnc1
inactive: all assays above

COc1ccc(CCC(C)=O)cc1
inactive: all assays above

CCOc1ncc(F)c(=O)[nH]1
inactive: all assays above

CC(=O)O[C@@H]1CC2C3CCc4cc(OC(=O)c5ccccc5)ccc4C3CCC2(C)[C@H]1OC(C)=O (some centres undefined)
inactive: all assays above

CCNC(=O)NCCCOc1cccc(CN2CCCCC2)c1
inactive: all assays above

O=C1NC(c2ccccc2)(c2ccccc2)C(=O)N1COP(=O)(O)O
inactive: all assays above

O=c1[nH]c2ccccc2c(=O)n1CCCl
not listed: [19]
inactive: all other assays above

O=C(O)Cn1cnnn1
inactive: all assays above

CN(CC1(C)CCCO1)S(=O)(=O)c1ccc(Cl)c(S(N)(=O)=O)c1 (centres undefined)
inactive: all assays above

[O-][n+]1cccc(/C(Cl)=N/OC[C@@H](O)CN2CCCCC2)c1
inactive: all assays above

CC(=O)Nc1ccc(S(=O)(=O)Nc2cc(C)on2)cc1
inactive: all assays above

CCO[C@H](Cc1ccc(OCCc2ccc(OS(C)(=O)=O)cc2)cc1)C(=O)O
inactive: all assays above

O=C1Cc2cc(Cl)ccc2N1
inactive: all assays above

CC(=O)N(CC(O)CO)c1c(I)c(C(=O)NCCO)c(I)c(C(=O)NCC(O)CO)c1I (centres undefined)
inactive: all assays above

CC(C)NC(=O)c1ccc(C=O)cc1
inactive: all assays above

CCOC(=O)C(=O)CCc1ccccc1
inactive: all assays above

COc1cc(OC)nc(O[C@H](C(=O)O)C(OC)(c2ccccc2)c2ccccc2)n1
not listed: [19]
inactive: all other assays above

OC1(c2ccc(Cl)cc2)CCNCC1
inactive: all assays above

C=CC[N+]1([C@H]2C[C@H]3[C@@H]4CC[C@H]5C[C@H](OC(C)=O)[C@@H](N6CCCCC6)C[C@]5(C)[C@H]4CC[C@]3(C)[C@H]2OC(=O)CC)CCCCC1
inactive: all assays above

CC(=O)N[C@@H](CO)C(=O)N[C@@H](CC(=O)O)C(=O)N[C@@H](CCCCN)C(=O)N1CCC[C@H]1C(=O)O (Ac-SDKP-OH)
inactive: all assays above

O=C(CCCCCCCCC#CI)Oc1ccccc1
inactive: all assays above
